Screening results as filed in PubChem BioAssay.
Sfp PPTase inh – inhibitors of Bacillus subtilis Sfp phosphopantetheinyl transferase | Q9F4F7 | Potency, µM, most hits filed as inhibitors | AID 1490 | Biochemical Sfp PPTase activity, qHTS | 310,000 tested, 3.5% active;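 also: the enzyme is Sfp with the accession as filed and its product quenches rhodamine fluorescence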
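Fluorescence-quenching assay with 15 nM Sfp, 5 uM rhodamine-CoA and 12.5 uM BHQ-2-labelled ybbR peptide in pH 7.6 Hepes/MgCl2 buffer. Enzyme was pre-incubated with compound for 15 min at room temperature. Rate was taken from the 30-min fluorescence change (525/598 nm).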
VDR inhibitor – inhibitors of human vitamin D receptor | P11473 | VDR-SRC2-3 peptide fluorescence polarization, 2 h | Potency, µM, hits mostly inhibitors | 400,000 tested, 0.93% active | AID 504847
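Measured by FP: displacement of SRC2-3 coactivator peptide from VDR by library compounds, following a two-hour ambient incubation.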
G9a inh – blocks human histone lysine methyltransferase G9a. Potency, µM (doses to about 102 µM), actives largely listed as inhibitors. G9a H3K9 monomethylation, AlphaScreen, 2 h. 350,000 tested, 8.8% active. AID 504332; also: nearly all actives have a fitted effect of over 75% in size
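G9a (20 nM) was preincubated 15 min with compound, then reacted 2 h at room temperature with 500 nM biotin-H3K9 peptide and 20 µM SAM. Monomethyl-H3K9 detected by AlphaScreen using anti-H3K9me1 antibody.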
GRP78 ERSR act – inducers of ER stress response in human glioma cells. U87-MG GRP78 promoter luciferase reporter, 16 h. Potency, µM, actives largely listed as activators. 420,000 tested, 0.02% active. AID 602332; also: series mostly up to about 76 µM; nearly all actives have a fitted effect of over 35% in size
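Stably transfected U87-MG human glioma cells carrying a GRP78-based luminescent sensor were seeded at 1000 cells/well, pin-dosed with compounds and incubated 16 h. Luciferase reagent was then added, and end-point luminescence was read after 10 min at room temperature.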
12-LOX inh – ALOX12 (human) lipoxygenase inhibition; P18054; purified 12hLO, xylenol orange hydroperoxide absorbance; Potency, µM (highest dose often 108 µM), usual class: inhibitors; 580,000 tested, 1.1% active
Target sequence (P18054 whole entry, looked up): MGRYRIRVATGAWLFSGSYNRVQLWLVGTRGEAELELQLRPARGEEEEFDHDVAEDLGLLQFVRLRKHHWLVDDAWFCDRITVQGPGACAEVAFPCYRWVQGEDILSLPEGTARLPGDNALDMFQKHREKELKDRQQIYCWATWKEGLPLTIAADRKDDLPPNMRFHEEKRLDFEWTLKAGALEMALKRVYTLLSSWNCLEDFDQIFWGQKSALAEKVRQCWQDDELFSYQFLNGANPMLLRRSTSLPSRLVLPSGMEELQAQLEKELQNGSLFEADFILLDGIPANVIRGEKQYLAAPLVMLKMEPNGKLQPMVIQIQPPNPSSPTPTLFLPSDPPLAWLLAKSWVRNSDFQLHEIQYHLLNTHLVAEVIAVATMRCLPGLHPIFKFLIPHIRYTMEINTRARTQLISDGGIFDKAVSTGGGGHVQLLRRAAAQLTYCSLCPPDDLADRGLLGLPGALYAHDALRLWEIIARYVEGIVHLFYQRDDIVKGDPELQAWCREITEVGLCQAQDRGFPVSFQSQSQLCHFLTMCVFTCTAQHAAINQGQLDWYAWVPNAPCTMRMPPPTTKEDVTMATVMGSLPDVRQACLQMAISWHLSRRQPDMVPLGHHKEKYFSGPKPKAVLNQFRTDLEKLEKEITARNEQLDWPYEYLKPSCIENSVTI
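Purified human 12hLO at 150 nM in 25 mM Hepes, 0.01% Triton X-100, pH 7.0, preincubated 15 min at room temperature with compound. Reaction started with 40 uM arachidonic acid, 30 min at room temperature. Hydroperoxide measured by Fe-xylenol orange, 573/405 nm absorbance ratio.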
Hits are given with their value; i = inactive; ? = inconclusive; nt = no result given; ! = not active in a repeat; [ ] = another dose, or the depositor's remark. The full list was thinned out, with hits kept by preference. Calls follow the shape of the dose curve; as a rule, active = well fitted curve in the direction sought with a large enough effect; inconclusive = small, poorly fitted or top-dose-only effect, or another doubt; inactive = no such curve, though single readings can be large; an effect the other way counts as inactive or inconclusive.

SMILES	Sfp PPTase inh	VDR inhibitor	G9a inh	GRP78 ERSR act	12-LOX inh
COCCn1c(SCC(=O)OCc2ccccc2)nc2c1c(=O)[nH]c(=O)n2C	i	i	32µM	i	i
O=C1C=C(N2CCCCC2)c2ccccc2C1=O	nt	i	nt	i	i
Cc1c(C(=O)N(Cc2ccc(Cl)cc2)CC2CCCO2)oc2ccc(F)cc12 (stereo unspecified)	nt	i	i	i	?
CC(=O)Nc1ccc(I)cc1C	nt	nt	nt	nt	i
CCN1CCC2(CC1)N=C(c1ccc(F)cc1)C(=S)N2C(=O)c1ccc(C(C)(C)C)cc1	?	79.4µM	10µM	i	?
Nc1c(N(Cc2ccco2)C(=O)Cc2c(F)cccc2Cl)c(=O)[nH]c(=O)n1Cc1ccccc1	nt	nt	nt	nt	i
c1ccc(C2CSc3ccccc3N2)cc1 (stereo unspecified)	56µM	?	8.9µM	i	i
CCOC(=O)c1[nH]cnc1C(=O)Nc1cccc(OC)c1	i	i	28.2µM!	i	i
CCOCCOC(=O)c1nc2ccccc2nc1NCCc1ccc(OC)c(OC)c1	nt	nt	nt	nt	i
Cc1cc(O)c2c(c1O)C(=O)C(O)=C(O)C2=O	44.7µM	8.91µM	nt	nt	28.2µM
O=C(CSc1nnc(-c2ccccn2)n1Cc1ccco1)c1ccc(Cl)cc1	i	i	40µM	i	?
COc1ccccc1N1CCN(CCn2c(=O)c3c(c4ccccc4n3C)n(C)c2=O)CC1	i	44.7µM!	i	i	i
Cc1sc2nc(SCc3noc(C(C)(C)C)n3)n(C)c(=O)c2c1C	nt	nt	nt	nt	i
Cc1csc(NC(=O)Cc2ccc3ccccc3c2)n1	nt	nt	nt	nt	i
CCN(CCC(F)(F)F)C(=O)NCc1cccc2cccnc12	nt	nt	nt	nt	i
COCCNC(=O)COc1ccc(Nc2ccccc2)cc1	i	i	50µM	i	i
CN(C)C(=O)C1CN(C(=O)c2nn(Cc3ccccc3)c(=O)c3ccccc23)c2ccccc2O1 (stereo unspecified)	nt	nt	nt	nt	i
COc1ccc(OC)c2c(=S)c3ccccc3[nH]c12	56µM	4.5µM	nt	i	?
O=C(CSCC(=O)Nc1ccccc1)N/N=C/c1c(O)ccc2ccccc12	i	i	1.6µM	i	?
CN1CCN(c2ccc(-c3noc([C@@H]4CCCN4C4CCCCC4)n3)cn2)CC1	nt	nt	nt	nt	i
CC1(C)OC(c2ccccc2)=C/C(=C/C=C2C(=O)c3ccccc3C2=O)O1	i	i	2.51µM	i	i
CC1Cc2ccccc2N1Cc1nc2cc(Cl)ccc2c(=O)[nH]1 (stereo unspecified)	i	i	?	i	i
O=C(Nc1cnc(-c2ccccc2)nc1)C1CCCCC1	nt	nt	nt	nt	i
Cc1ccccc1C(=O)N1CCC(C(=O)Nc2ccccc2N2CCCC2)CC1	nt	i	50µM	i	i
O=C(O)C(c1c[nH]c2cc(Br)ccc12)N1CCCN(c2ccc(C(F)(F)F)cn2)CC1 (stereo unspecified)	nt	nt	nt	nt	25µM
SMILES	Sfp PPTase inh	VDR inhibitor	G9a inh	GRP78 ERSR act	12-LOX inh
CCCCCC(=O)N/N=C/c1ccc([N+](=O)[O-])o1	i	i	i	i	?
C=CCc1ccc(OCCCCN2CC(C)CC(C)C2)c(OC)c1 (stereo unspecified)	i	i	8.9µM	i	?
O=C(N/N=C(/C=C/c1ccccc1)c1ccccc1)c1cccs1	nt	nt	nt	nt	i
Cc1oc2ccn(Cc3ccccc3F)c(=O)c2c1C(=O)NCc1cc(F)cc(F)c1	nt	nt	nt	nt	i
Cc1cccc(C)c1NC(=O)C1C2C=CC(C2)C1C(=O)O (stereo unspecified)	i	i	nt	i	i
Cc1ccc2oc(C(=O)N(Cc3ccc(Cl)cc3)C3CCS(=O)(=O)C3)cc(=O)c2c1 (stereo unspecified)	nt	nt	nt	nt	i
O=C(c1cccs1)N(Cc1ccccn1)Cc1ccco1	79µM	i	?	i	i
O=C1C2CCCN2c2ccc(S(=O)(=O)N3CCOCC3)cc2N1Cc1ccccc1F (stereo unspecified)	i	i	nt	i	nt
Oc1sc(C=Nc2ccccc2)c2ccccc12	45µM	i	i	?	?
CN(CCC1CCOCC1)C(=O)CC1C(=O)NCCN1Cc1c(F)cccc1Cl (stereo unspecified)	i	i	39.8µM	i	?
Fc1cccc(CCN2C(=S)NC[C@@H]2CC2CCCCC2)c1	i	i	i[12.7 µM]	i	40µM
COc1ccc(-c2ccc(-c3nc(CC(C)C)no3)cn2)c2cccnc12	nt	nt	nt	nt	i
CCCCCCCCCNC(=O)c1nccnc1N	nt	nt	nt	nt	i
COc1ccc2c(/C=N/NS(=O)(=O)c3ccc(C)cc3)c[nH]c2c1	56µM	i	nt	i	?
N#Cc1nc(COc2ccc(Br)cc2)oc1N1CCN(Cc2ccccc2)CC1	i	i	32µM	i	i
COc1ccc2cc(C(=O)NCc3cccnc3-n3cccn3)c(C)nc2c1	nt	nt	nt	nt	i
CC(=O)c1sc(-c2ccccn2)nc1C	i	nt	35µM	nt	nt
O=[N+]([O-])c1cc(/C=N\Nc2nc(-c3ccccc3)cs2)ccc1O	50µM	i	11µM	i	i
CC(OC(=O)Cn1[nH]c(=O)c2ccccc2c1=O)C(=O)Nc1ccccc1[N+](=O)[O-] (stereo unspecified)	nt	i	i[2.33 µM]	i	i
Cc1ccc(-c2cc(C(=O)NCC3(N(C)C)CCCCC3)c3ccccc3n2)o1	nt	nt	nt	i	i
Cc1[nH]c2ccccc2c1C(c1ccccn1)N1CCCC1 (stereo unspecified)	i	i	44.7µM	i	i
COc1cccc(Nc2nnc(SCc3nc4ccccc4s3)s2)c1	i	i	10µM	i	i
CCOC(=O)c1scc(-c2ccccc2)c1S(=O)(=O)Nc1cc(Cl)c(OC)cc1OC	nt	i	10µM	i	?
Cc1cc(C)nc(NC(=O)C2c3ccccc3Oc3ccccc32)n1	i	i	50µM	i	i
CCN(CC)S(=O)(=O)c1ccc2c(c1)nc(-c1ccccn1)n2C	i	i	10µM	i	?
CCCS(=O)(=O)NC(=O)C1(C)CCCN(C(=O)CCc2ccccc2)C1 (stereo unspecified)	nt	nt	nt	nt	i
O=C(Nc1cccc(OC(F)(F)F)c1)c1cc(-c2ccc[nH]2)n[nH]1	nt	nt	nt	nt	14µM
COc1ccc(N2CCN(C(=O)c3ccc(S(=O)(=O)N4CCCCCC4)cc3)CC2)cc1	nt	i	?	i	i
O=C(CSc1nnc(-c2ccco2)n1Cc1ccccc1)OC1CCCCC1	i	i	50µM	i	i
OC1(CN2CCN(c3cnccn3)CC2)CNCCOC1 (stereo unspecified)	nt	nt	nt	nt	10µM
